# DT40 TDP1 CPT: DT40-hTDP1 cell growth loss with CPT. chicken DT40 Tdp1-/-;hTDP1 cells + 20 nM CPT, ATP luminescence, 48 h. Potency, µM (titrated, usually from 46.2 µM), for the others: at the highest dose activity change, negative = growth inhibition, usual class: inhibitors. 12% of 420,000 active. AID 686979; note: potency is the fitted concentration of half-maximal effect; nearly all actives have a fitted effect of over 55% in size
#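 Chicken DT40 Tdp1-/- cells stably complemented with human TDP1 were seeded at 400 cells/well in medium containing 20 nM camptothecin, exposed to pin-transferred compounds, and grown at 37 °C for at least 48 hr. Viability was read as ATP luminescence.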
# DT40 TDP1 no CPT: qHTS for Inhibitors of human tyrosyl-DNA phosphodiesterase 1 (TDP1): qHTS in cells in absence of CPT. DT40 Tdp1-/- hTDP1 cells, no CPT, ATP luminescence, 48 h. Potency, µM (titrated, usually from 46.2 µM), without a hit: at the highest dose activity change, negative = growth inhibition, usual class: inhibitors. 15% of 420,000 active; note: potency is the fitted concentration of half-maximal effect; nearly all actives have a fitted effect of over 55% in size
#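 Camptothecin absent (DMSO only). Human TDP1-complemented DT40 knockout cells, 400 cells/well, 37 °C for minimum 48 hr; ATP measured via CellTiter-Glo, 30 min dark incubation, luminescence.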
# IL1B secr inh: inhibitors of inflammasome signaling (IL-1 beta secretion) | AID 743279 | activity change, % at 57.5 µM | THP-1 LPS/ATP IL-1B secretion, AlphaLISA, 16 h; active compounds read low | 4.7% of 360,000 active; in the data active = activity change below about -50%; inconclusive = mostly about -30% to -49%
#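 THP-1 cells pretreated 1 hr with compounds (up to 57.5 uM final), then stimulated with LPS (250 ng/mL final) plus ATP (1.25 mM final); secreted IL-1B measured by AlphaLISA after 16 hr, decreased signal indicating inhibition.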
# ELG1 repair inh: ELG1-dependent DNA repair inhibition; AID 504467; 2.3% of 330,000 active; Potency, µM (doses to about 46.1 µM), for the others: at the top dose activity change, negative = inhibition, actives largely listed as inhibitors; HEK293T ELG1-luciferase reporter, luminescence, 16 h; DNA damage induced by 5-fluorouridine; note: potency is the fitted concentration of half-maximal effect; nearly all actives have a fitted effect of over 55% in size
#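 Quantitative HTS, concentration-response format. 2,000 cells/well co-treated with 5-fluorouridine and compound, 16 hr in 5% CO2 at 37 °C; ONE-Glo luminescence read after 30 min.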
# HT1080 IDH1KD tx: HT-1080 IDH1 knockdown cell toxicity (counter line); HT-1080 IDH1 knockdown viability, ATP luminescence, 48 h; Potency, µM (titrated, usually from 46.1 µM), for inactives: top-dose activity, negative = toxicity, most hits filed as cytotoxic; 2% of 360,000 active; AID 686971;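 note: potency is the fitted concentration of half-maximal effect; 0% = DMSO wells and -100% = cell-free medium wells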
#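 HT-1080-IDH1KD cells (IDH1 knocked down), 750/well in RPMI with 5% FBS, treated with compound 48 h at 37 degrees C. Viability by CellTiter-Glo luminescence, normalised to DMSO and no-cell wells; concentration-response curves classed.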
# HT1080-NT tox: kills 2HG-producing HT-1080-NT fibrosarcoma cells. HT-1080-NT fibrosarcoma viability, CellTiter-Glo ATP luminescence, 48 h. Potency, µM (titrated, usually from 46.1 µM), for inactives: at the highest dose activity, negative = less viability, most hits filed as cytotoxic. 1.6% of 360,000 active;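 note: NT is the 2HG producing partner of a matched IDH1 knockdown line; potency is the fitted concentration of half-maximal effect; 0% = DMSO-treated cells and -100% = media-only wells without cells; nearly all actives have a fitted effect of over 55% in size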
#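 HT-1080-NT fibrosarcoma cells (2HG-overproducing), 750 cells/well in RPMI with 5% FBS, dosed after 2 h and incubated 48 h at 37C. CellTiter-Glo luminescence normalized to DMSO and no-cell wells; concentration-response curves fitted and classed.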
# Numbers without * were called inactive; ? = inconclusive; . = not tested or not shown. Sampled rows, rich in hits. Any-hit rate of the full collection: about 19%. Unless noted, calls come from the whole dose curve; as a rule, active = well fitted curve in the direction sought with a large enough effect; inconclusive = small, poorly fitted or top-dose-only effect, or another doubt; inactive = no such curve, though single readings can be large; an effect the other way counts as inactive or inconclusive. Unless noted, % is set by controls: 0 for no effect and ±100 for the full control effect.
SMILES,DT40 TDP1 CPT,DT40 TDP1 no CPT,IL1B secr inh,ELG1 repair inh,HT1080 IDH1KD tx,HT1080-NT tox
Cc1ccc(C(=O)NC(=S)NNC(=O)c2ccc([N+](=O)[O-])cc2)cc1,?,15µM*,52,18%,-4%,-10%
COc1ccccc1Cn1c(=O)c2ccccc2n2c(SCC(=O)N3CCCCC3)nnc12,?,?,-24,?,15%,12%
CCN(CC)CCN1CCN(c2cncc(-c3ccc4ccccc4c3)n2)CC1,12µM*,16µM*,-59*,.,16µM*,23µM*
Cc1nc2ccc(C(=O)Nc3cccc(OCC(=O)N(C)C)c3)cn2c1N(C)CC1CCCCC1,21µM*,13µM*,-51*,.,?,?
COc1ccc(-c2nc3c4ccccc4ccn3c2Cc2cccc(Cl)c2)cc1OC,?,?,-10,.,?,?
Cc1ccc(-c2nc(CS(=O)CC(=O)NCCN3CCCCC3C)c(C)o2)cc1 (stereo not drawn),-7%,?,-11,?,6%,5%
O=C(Nc1ccccc1OC(=O)c1ccccc1)c1ccccc1,?,29µM*,59,.,15µM*,?
O=C(c1cccc2nc3ccccc3nc12)N1CCOCC1,?,?,15,-2%,10%,13%
O=C(NNC(=S)NC(=O)c1ccc(Br)cc1)c1ccc([N+](=O)[O-])cc1,?,23µM*,11,0%,3%,-9%
CCN(CC(=O)Nc1ccc(NC(C)=O)cc1)C(=O)CN1C(=O)C2CCCCC2C1=O (stereo not drawn),6%,15%,27,5%,-7%,-5%
CCN(CC)S(=O)(=O)c1cccc(-c2nnc(SCCOc3ccc(Cl)cc3)o2)c1,23µM*,?,-10,21µM*,?,-3%
CCN(CC)c1ncnc2c1ncn2[C@H]1CN(Cc2ccc3c(c2)OCO3)C[C@@H](CO)O1,?,?,-25,.,-5%,-4%
O=C(O)C[C@@H]1C(=O)O[C@@H]2C(COC(=O)c3cc(O)c(O)c(O)c3)O[C@@H](OC(=O)c3cc(O)c(O)c(O)c3)[C@@H](OC(=O)c3cc(O)c(O)c4c3[C@H]1[C@H](O)C(=O)O4)[C@H]2OC(=O)c1cc(O)c(O)c(O)c1 (stereo partly drawn),.,.,.,-2%,.,.
COC(=O)C1CCN(C(c2ccccc2)c2sc3nc(-c4ccco4)nn3c2O)CC1 (stereo not drawn),9%,-15%,.,.,.,.
CC(=O)NC(=S)Nc1ccc(NC(=O)COc2ccc(Cl)cc2Cl)cc1,?,6.5µM*,?,0%,?,?
Cc1[nH]c2ccccc2c1CCNC(=O)c1ccc2c(c1[N+](=O)[O-])C(=O)c1ccccc1C2=O,4.6µM*,2.9µM*,-103*,-3%,?,-17%
Cc1ccc(CNC(=O)c2cc(-c3ccc(C)cc3)nc3n[nH]c(-c4ccc(F)cc4)c23)cc1,2%,0%,.,.,.,.
CCOC(=O)C1=C(C)NC(=NC)SC1c1ccccc1 (stereo not drawn),-30%,?,-8,-13%,-13%,0%
Nc1ccc[n+](CC(=O)c2ccc(F)cc2)c1,14µM*,10µM*,.,.,.,.
CCCNC(=O)C1(C)CCN(Cc2ccc(C(=O)OCC)cc2)C1 (stereo not drawn),?,16µM*,41,.,2%,5%
O=C(NCc1ccccc1)C(=O)NCC(c1ccco1)N1CCN(c2ccccc2F)CC1 (stereo not drawn),-2%,10%,6,?,10%,14%
CCc1ccc2c(c1)NC(=O)C2(C)Cc1ccccc1OC (stereo not drawn),?,?,39,.,?,?
COc1cc(/C=C2\SC(=N)N(c3ccc(F)cc3)C2=O)ccc1O,26µM*,23µM*,2,?,?,?
